Test results taken from the supplement of paper PMC11732987, “Enantioselective OTUD7B fragment discovery through chemoproteomics screening and high-throughput optimisation” (Communications Chemistry, 2025).

Key:
Test in all cases: log2 ratio of Biotin-Ahx-Ub-VS probe labelling (fragment/DMSO); higher = less target engagement (more negative = stronger competition), active = hit call of the paper (q ≤ 0.05, log2 ratio ≤ -1)
Conditions in all cases: compound concentration: 200 uM; treatment time: 3 h
USP34 = USP34 (UniProt Q70CQ2)
Sequence of USP34 (Q70CQ2 whole entry, the tested form may be a part): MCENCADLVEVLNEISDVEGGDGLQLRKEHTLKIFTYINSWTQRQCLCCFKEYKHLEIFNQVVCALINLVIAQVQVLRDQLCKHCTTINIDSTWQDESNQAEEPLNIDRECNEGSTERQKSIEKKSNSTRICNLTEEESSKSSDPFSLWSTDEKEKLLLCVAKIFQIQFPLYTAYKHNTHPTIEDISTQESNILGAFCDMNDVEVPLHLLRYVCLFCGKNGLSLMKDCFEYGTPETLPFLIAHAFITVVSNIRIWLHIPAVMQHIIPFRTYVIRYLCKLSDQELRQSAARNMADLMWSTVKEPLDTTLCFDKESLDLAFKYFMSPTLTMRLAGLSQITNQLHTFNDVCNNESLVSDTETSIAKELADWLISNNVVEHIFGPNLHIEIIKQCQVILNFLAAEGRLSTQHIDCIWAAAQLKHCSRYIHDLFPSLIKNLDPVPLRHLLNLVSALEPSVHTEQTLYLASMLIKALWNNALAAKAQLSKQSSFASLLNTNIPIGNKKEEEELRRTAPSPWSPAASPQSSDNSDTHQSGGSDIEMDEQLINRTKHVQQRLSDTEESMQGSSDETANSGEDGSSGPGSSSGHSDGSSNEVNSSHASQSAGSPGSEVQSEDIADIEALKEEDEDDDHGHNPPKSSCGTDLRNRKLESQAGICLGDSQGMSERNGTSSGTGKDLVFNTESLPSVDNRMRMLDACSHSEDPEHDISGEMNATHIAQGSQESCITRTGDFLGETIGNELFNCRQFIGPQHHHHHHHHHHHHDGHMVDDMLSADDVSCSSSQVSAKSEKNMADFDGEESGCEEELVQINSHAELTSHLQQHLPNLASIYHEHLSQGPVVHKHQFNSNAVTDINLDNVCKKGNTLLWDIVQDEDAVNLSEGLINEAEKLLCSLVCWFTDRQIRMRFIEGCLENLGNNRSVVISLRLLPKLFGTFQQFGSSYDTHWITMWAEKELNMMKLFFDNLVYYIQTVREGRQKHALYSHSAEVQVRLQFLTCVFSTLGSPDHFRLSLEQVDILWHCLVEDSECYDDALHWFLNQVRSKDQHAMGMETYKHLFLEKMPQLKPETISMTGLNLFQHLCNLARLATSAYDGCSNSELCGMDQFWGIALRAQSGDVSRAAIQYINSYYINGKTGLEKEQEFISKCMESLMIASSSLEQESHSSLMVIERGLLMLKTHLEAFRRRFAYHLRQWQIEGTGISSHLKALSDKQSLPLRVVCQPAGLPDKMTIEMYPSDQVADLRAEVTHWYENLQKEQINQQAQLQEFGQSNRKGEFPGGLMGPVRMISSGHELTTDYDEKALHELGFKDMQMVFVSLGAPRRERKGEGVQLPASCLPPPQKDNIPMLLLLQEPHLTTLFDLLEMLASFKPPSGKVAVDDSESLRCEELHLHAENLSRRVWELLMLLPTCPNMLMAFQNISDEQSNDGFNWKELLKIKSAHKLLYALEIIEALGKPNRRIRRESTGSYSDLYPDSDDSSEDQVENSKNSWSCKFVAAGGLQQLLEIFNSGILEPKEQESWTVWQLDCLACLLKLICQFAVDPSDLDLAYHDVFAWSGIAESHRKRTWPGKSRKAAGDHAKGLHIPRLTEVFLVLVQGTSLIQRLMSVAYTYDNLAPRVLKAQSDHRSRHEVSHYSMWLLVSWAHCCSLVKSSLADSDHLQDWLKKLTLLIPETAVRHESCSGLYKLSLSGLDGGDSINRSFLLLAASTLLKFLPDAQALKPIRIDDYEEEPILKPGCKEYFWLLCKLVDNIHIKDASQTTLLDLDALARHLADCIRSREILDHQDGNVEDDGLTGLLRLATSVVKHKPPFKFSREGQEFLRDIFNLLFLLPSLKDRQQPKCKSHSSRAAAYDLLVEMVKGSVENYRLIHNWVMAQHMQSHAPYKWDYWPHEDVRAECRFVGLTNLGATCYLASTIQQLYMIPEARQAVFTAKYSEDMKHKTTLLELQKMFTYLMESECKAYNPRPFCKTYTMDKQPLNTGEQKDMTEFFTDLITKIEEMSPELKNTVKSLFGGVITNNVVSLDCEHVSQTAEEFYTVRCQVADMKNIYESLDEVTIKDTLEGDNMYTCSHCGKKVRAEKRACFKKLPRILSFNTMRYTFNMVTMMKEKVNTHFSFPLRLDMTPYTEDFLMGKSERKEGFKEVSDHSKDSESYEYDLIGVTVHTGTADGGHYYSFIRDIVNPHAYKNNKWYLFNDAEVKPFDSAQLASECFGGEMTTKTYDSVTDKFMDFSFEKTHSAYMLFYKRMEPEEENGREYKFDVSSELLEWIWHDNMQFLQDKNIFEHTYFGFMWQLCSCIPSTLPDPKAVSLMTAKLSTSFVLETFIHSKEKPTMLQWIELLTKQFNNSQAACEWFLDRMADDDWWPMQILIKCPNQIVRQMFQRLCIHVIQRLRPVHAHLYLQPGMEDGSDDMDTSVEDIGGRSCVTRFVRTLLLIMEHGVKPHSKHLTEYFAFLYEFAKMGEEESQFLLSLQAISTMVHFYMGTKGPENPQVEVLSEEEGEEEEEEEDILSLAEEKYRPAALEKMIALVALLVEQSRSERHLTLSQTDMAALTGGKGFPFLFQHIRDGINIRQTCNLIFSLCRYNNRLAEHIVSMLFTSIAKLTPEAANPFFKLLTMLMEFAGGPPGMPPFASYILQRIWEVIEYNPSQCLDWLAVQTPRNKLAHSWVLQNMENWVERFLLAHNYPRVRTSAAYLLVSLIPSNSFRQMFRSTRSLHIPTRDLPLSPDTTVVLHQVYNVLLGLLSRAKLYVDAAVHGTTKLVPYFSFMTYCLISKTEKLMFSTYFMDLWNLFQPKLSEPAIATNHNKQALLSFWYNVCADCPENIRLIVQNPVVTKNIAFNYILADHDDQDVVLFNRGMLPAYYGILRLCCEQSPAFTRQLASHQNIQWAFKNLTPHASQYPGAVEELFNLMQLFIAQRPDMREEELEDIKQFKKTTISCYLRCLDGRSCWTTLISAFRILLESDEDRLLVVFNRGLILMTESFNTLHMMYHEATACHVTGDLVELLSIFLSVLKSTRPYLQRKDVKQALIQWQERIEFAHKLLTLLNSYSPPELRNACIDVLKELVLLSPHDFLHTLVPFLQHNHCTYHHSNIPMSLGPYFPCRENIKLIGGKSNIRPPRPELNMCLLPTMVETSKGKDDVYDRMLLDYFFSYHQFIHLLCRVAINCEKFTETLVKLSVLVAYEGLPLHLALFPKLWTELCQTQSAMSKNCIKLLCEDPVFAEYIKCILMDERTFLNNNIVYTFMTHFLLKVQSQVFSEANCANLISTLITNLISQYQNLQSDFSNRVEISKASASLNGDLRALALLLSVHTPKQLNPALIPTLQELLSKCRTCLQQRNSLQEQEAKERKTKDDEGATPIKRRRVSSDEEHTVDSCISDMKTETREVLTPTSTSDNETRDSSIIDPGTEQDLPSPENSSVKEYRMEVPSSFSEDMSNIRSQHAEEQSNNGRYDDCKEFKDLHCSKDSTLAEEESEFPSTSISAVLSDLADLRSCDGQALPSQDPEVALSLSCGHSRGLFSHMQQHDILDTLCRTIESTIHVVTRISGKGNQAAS
How it was run: (§1)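 Labelled DUBs from HEK293T lysate were NeutrAvidin-enriched, digested with LysC and trypsin, and run by diaPASEF LC-MS/MS. Before that, each 495 µg sample in Tris/CHAPS/IGEPAL buffer with protease inhibitors was treated in triplicate with fragment at 200 µM or vehicle for 3 h, then with Biotin-Ahx-Ub-VS at 0.5 µM final for 1 h. Values are average log2 ratios of fragment over vehicle by unpaired t-test, based on global-median-normalised Spectronaut label-free quantities from proteins with ≥2 unique peptides.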

USP36 = biological target: T1, USP36 (UniProt Q9P275)
T1 sequence (whole entry): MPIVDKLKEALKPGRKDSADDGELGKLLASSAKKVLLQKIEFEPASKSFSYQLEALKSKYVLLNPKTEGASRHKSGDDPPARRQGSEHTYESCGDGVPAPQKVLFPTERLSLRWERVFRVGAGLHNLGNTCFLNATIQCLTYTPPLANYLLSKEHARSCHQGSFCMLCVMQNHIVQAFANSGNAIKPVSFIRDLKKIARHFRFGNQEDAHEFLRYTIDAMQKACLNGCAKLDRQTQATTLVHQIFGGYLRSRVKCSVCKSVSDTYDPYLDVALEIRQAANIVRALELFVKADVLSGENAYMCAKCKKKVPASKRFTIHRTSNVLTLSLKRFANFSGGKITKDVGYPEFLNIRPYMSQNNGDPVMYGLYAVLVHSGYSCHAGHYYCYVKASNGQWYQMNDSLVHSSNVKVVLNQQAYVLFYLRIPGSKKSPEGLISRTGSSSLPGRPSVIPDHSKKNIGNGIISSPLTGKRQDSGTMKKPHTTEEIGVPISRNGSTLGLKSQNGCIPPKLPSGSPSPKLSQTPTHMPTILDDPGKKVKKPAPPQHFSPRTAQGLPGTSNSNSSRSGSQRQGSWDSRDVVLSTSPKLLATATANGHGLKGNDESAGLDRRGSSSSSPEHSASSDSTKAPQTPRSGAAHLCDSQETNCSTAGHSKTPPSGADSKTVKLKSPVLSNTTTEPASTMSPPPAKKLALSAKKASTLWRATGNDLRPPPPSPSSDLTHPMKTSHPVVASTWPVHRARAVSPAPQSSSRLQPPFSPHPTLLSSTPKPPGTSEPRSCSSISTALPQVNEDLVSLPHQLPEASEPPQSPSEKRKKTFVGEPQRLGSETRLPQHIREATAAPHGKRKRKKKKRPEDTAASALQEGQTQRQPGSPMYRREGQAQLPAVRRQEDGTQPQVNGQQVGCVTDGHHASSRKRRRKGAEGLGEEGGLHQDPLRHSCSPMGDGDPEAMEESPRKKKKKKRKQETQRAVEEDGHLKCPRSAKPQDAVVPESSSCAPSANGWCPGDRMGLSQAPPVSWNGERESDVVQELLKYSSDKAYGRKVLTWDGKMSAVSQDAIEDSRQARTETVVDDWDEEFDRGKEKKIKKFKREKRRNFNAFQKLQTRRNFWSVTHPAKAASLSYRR
How it was run: as §1

USP38 = biological target: T2, USP38 (UniProt Q8NB14)
T2 sequence (whole entry): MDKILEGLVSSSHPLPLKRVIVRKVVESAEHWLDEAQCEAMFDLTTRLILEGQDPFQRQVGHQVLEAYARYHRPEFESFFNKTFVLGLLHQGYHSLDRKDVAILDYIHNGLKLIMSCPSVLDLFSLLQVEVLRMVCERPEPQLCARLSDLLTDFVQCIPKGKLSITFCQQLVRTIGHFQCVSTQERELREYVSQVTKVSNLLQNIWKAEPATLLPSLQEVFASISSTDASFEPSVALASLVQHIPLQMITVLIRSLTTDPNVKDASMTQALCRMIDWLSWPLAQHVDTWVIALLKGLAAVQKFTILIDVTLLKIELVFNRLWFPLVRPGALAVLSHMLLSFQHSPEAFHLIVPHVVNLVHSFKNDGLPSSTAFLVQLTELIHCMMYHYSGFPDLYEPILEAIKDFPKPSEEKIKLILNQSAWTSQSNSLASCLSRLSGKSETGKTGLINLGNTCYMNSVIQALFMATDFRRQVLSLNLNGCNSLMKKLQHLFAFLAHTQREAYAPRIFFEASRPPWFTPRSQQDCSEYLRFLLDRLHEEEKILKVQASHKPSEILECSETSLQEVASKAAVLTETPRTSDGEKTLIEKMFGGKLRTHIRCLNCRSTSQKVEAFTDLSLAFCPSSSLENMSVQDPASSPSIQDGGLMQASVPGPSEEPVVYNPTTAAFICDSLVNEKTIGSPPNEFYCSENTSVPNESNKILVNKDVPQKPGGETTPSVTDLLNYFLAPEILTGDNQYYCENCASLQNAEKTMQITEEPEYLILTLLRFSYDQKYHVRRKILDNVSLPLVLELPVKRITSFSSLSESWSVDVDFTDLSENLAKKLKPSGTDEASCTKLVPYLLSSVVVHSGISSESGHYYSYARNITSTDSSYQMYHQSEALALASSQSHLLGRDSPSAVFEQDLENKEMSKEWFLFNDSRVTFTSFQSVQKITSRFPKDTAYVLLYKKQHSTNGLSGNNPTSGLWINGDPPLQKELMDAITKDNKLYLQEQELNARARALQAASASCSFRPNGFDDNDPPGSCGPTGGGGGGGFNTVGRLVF
How it was run: as §1

USP39 = biological target: T3, USP39 (UniProt Q53GS9)
T3 sequence (whole entry): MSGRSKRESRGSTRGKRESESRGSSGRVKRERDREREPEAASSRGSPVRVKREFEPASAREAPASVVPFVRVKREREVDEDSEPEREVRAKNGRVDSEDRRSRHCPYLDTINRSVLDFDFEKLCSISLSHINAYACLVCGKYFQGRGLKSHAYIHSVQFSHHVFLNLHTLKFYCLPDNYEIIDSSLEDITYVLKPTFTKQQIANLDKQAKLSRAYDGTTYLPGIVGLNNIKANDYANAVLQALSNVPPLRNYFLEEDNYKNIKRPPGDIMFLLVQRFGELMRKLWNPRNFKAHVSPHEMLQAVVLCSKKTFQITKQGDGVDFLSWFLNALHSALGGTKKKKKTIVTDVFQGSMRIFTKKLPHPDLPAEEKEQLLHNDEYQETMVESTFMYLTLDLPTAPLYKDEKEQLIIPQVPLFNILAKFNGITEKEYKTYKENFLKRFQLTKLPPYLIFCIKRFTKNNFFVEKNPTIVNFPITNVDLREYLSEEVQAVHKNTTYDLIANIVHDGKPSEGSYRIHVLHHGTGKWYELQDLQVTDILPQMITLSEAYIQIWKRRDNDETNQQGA
How it was run: as §1

USP4 = biological target: T4, USP4 (UniProt Q13107)
T4 sequence (whole entry): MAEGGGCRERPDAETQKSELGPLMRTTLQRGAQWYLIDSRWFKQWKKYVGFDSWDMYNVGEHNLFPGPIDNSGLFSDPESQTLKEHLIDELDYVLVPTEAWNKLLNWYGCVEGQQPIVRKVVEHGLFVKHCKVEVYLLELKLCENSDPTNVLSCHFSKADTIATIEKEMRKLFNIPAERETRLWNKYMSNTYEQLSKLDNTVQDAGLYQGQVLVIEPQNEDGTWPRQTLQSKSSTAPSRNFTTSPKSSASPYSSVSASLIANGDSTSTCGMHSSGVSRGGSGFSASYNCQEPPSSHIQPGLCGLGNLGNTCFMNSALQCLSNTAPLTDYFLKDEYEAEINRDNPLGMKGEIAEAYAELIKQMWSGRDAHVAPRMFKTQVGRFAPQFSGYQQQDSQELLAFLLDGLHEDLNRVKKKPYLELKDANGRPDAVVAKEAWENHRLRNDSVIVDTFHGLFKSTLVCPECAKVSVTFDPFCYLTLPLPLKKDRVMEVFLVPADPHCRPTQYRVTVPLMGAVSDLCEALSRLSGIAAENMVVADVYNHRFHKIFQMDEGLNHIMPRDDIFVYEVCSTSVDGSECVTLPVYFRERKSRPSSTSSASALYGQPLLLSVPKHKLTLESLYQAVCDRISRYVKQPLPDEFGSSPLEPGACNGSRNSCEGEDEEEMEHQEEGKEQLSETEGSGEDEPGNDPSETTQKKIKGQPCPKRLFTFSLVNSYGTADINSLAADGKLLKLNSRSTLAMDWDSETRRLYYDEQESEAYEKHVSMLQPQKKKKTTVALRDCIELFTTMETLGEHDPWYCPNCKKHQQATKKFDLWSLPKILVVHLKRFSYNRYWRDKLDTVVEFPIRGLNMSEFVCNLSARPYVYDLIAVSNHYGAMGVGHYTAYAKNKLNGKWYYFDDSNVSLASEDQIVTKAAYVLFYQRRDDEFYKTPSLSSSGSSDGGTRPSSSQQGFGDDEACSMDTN
How it was run: as §1

Measured: log2 ratio of Biotin-Ahx-Ub-VS probe labelling

CC(NC(=O)CCl)c1cc2n(n1)CCCC2.Cl (stereo not given)
inactive: USP34 -0.00259 | USP36 0.028 | USP38 -0.215 | USP39 -0.149 | USP4 -0.121
